High-throughput results: PubChem, National Center for Advancing Translational Sciences (NCATS)
AMA1-RON2 inh: qHTS for Inhibitors of AMA1-RON; Towards Development of Antimalarial Drug Lead: Primary Screen | 0.2% of 360,000 active | AID 720542, 2013 | Potency, µM (highest dose often 58.2 µM), hits mostly inhibitors | AlphaScreen AMA1-biotinylated RON2 peptide binding; also: nearly all actives have a fitted effect of over 45% in size
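AMA1 (3D7) with his tag at 25 nM final met compounds first, then biotinylated RON2 peptide at 25 nM; detection used donor plus acceptor beads, 10 µg/mL apiece, read by AlphaScreen after 30 min at room temperature.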
SARS PLP yeast: qHTS of Yeast-based Assay for SARS-CoV PLP. S. cerevisiae expressing SARS-CoV PLpro, growth rescue. Potency, µM (titrated, usually from 32.9 µM), usual class: activators. 0.19% of 330,000 active; calls by dose curve; also: nearly all actives have a fitted effect of over 55% in size
Pf growth 48h: Primary qHTS for delayed death inhibitors of the malarial parasite plastid, 48 hour incubation; Potency, µM (series often up to 28.7 µM), actives largely listed as inhibitors; P. falciparum luciferase growth in erythrocytes, 48 h; 5.9% of 310,000 active
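Here the parasites carry a stable luciferase gene and grow inside erythrocytes in Albumax-based RPMI medium with compound for one erythrocytic cycle. Activity is scored as loss of luminescent signal.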
Pf growth 96h: Primary qHTS for delayed death inhibitors of the malarial parasite plastid, 96 hour incubation; P. falciparum luciferase reporter growth, 96 h; Potency, µM (top dose mostly 28.7 µM), most hits filed as inhibitors; 6.9% of 320,000 active
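Luminescence readout: decreased luciferase signal marks inhibited growth of reporter-expressing P. falciparum in infected red cells (2% hematocrit, 0.05% parasitemia final), exposed to compound two generations (96 h, 37 C, 5% CO2).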
Each line names hits and unclear results; the compound was inactive in the other large screens. In the library only some 9.4% were active in any assay of this set; here they are far more common. Unless noted, calls follow the shape of the dose curve; as a rule, active = well fitted curve in the direction sought with a large enough effect; inconclusive = small, poorly fitted or top-dose-only effect, or another doubt; inactive = no such curve, though single readings can be large; an effect the other way counts as inactive or inconclusive.

CCCCOCCCNCC(=O)Nc1ccc(S(N)(=O)=O)cc1	none
CC(C)Oc1ccc(Cc2cnc(N)nc2N)cc1	Pf growth 96h 6.6µM (no result: Pf growth 48h)
CN1CCN(c2ccc(Cl)cc2NC(=O)c2nn(-c3ccccc3)c(=O)c3ccccc23)CC1	AMA1-RON2 inh inconclusive, Pf growth 96h 14.7µM
O=C(CN1C(=O)c2cccc([N+](=O)[O-])c2C1=O)NNC(=O)c1ccc(F)cc1	none (no result: Pf growth 48h, Pf growth 96h)
CCCCNCC(=O)Nc1ccc(NC(=O)CNCCCC)cc1	Pf growth 48h inconclusive, Pf growth 96h 11.7µM
COc1ccc(Nc2nc(N)nc(CN3CCN(c4ccccn4)CC3)n2)cc1	none (no result: SARS PLP yeast)
CN(C)c1ccc(CN(CC2CCCO2)C(=O)c2cc3ccccc3o2)cc1 (configuration not stated)	AMA1-RON2 inh 16µM, Pf growth 96h inconclusive
O=C(NNC(=O)c1ccccc1O)c1ccc(Cl)c(S(=O)(=O)N2CCc3ccccc32)c1	Pf growth 48h inconclusive
COc1ccc(S(=O)(=O)NCc2ccccn2)c(C)c1C	none
CC(c1nnc(SCC(=O)Nc2ccc3[nH]c(=O)[nH]c3c2)n1Cc1ccccc1)N(C)C (configuration not stated)	none (no result: Pf growth 48h)
CC(C)Oc1ccc(S(=O)(=O)N2CCOCC2)cc1NC(=O)c1cc([N+](=O)[O-])ccc1N1CCOCC1	Pf growth 48h 13.1µM, Pf growth 96h 11.7µM
COCc1cccc(C2=CC(=O)C[C@H](c3ccc(F)cc3)C2)c1	Pf growth 48h 2.33µM, Pf growth 96h inconclusive
CCCc1sc(N)nc1-c1ccc(C)cc1	none
CCCc1cc(=O)oc2c3c(c4c(c12)OC(C)(C)C=C4)OC(C)C(C)C3O (configuration not stated)	Pf growth 48h inconclusive, Pf growth 96h 10µM
CCOC(=O)c1c(CN2CCCCC2)n(C)c2cc(Br)c(OC)cc12	Pf growth 48h inconclusive, Pf growth 96h 3.29µM
COC(=O)c1ccc(COc2ccc(-c3nnn(CC(=O)NC(C)(C)C)n3)cc2)cc1	SARS PLP yeast inconclusive, Pf growth 48h inconclusive, Pf growth 96h 7.38µM
COc1ccccc1N1CCN(C2CCCN(Cc3cccc(O)c3)C2)CC1 (configuration not stated)	Pf growth 48h inconclusive, Pf growth 96h 1.2µM
COc1cc(C)c(Cc2cnc(N)nc2N)cc1OC	Pf growth 48h 3.8µM, Pf growth 96h 2.7µM (no result: AMA1-RON2 inh)
COc1ccc(CCNC(=O)C(=O)NCCC2CCCCN2S(=O)(=O)c2ccccc2)cc1 (configuration not stated)	Pf growth 48h 14.7µM
O=C(CCc1nc2ccccc2[nH]c1=O)OCC(=O)c1ccc(Cl)cc1	none
Cc1cc(N2CCN(C(=O)c3ccco3)CC2)n2nc(C)c(-c3ccc(Cl)cc3)c2n1	Pf growth 96h 4.1µM (no result: AMA1-RON2 inh)
O=C(NC1CCN(c2ncccn2)CC1)c1ccccc1Cl	Pf growth 96h 10µM
CCSc1ccccc1C(=O)N1CCN(c2ccc([N+](=O)[O-])cc2)CC1	none
OC1CCCN(Cc2nc(Cc3ccccc3Cl)no2)C1 (configuration not stated)	Pf growth 96h 10.4µM
Cc1ccc(C)c(NC(=O)CSc2ccc(-c3cccs3)nn2)c1	Pf growth 96h inconclusive
COc1ccc(OC)c(C2NC(=O)NC(C)=C2C(=O)OCc2ccccc2)c1 (configuration not stated)	none
Cc1[nH]c(SCC(=O)Nc2cc(C(N)=O)cc(C(N)=O)c2)nc1Cc1ccccc1	none (no result: Pf growth 48h, Pf growth 96h)
c1ccc(-c2oc3ncnc(NCCCn4ccnc4)c3c2-c2ccccc2)cc1	Pf growth 48h 13.1µM
COC(=O)c1ccc(Sc2ccccc2NS(=O)(=O)c2ccc(OC)cc2)nc1	none
Cc1ccc(S(=O)(=O)N(C)CCCC(=O)N2CCCCC2)cc1	none
CCCCCCN(C(=O)CCCCCN1C(=O)NC(c2ccc(-c3ccccc3)cc2)C(C(=O)OCc2ccccc2)=C1C)C(C(=O)NCCCC)c1ccc(OCC(=O)OC)cc1 (configuration not stated)	Pf growth 48h inconclusive, Pf growth 96h 4.7µM (no result: AMA1-RON2 inh)
COc1cc(OC)cc(C(=O)N[C@H](C(=O)Nc2nc(-c3ccc(F)c(F)c3)cs2)C(C)C)c1	Pf growth 48h 13µM
COC(CNC(=O)c1ccc2nc(-c3cccs3)c(-c3cccs3)nc2c1)OC	Pf growth 96h inconclusive
COCCN(C(=O)Cc1cccs1)C(C(=O)NCc1ccc(OC)cc1)c1ccc(OC)cc1 (configuration not stated)	Pf growth 48h 13µM, Pf growth 96h inconclusive
CSc1ccc(CN2CCCC(N3CCN(c4ccccc4)CC3)C2)cc1 (configuration not stated)	Pf growth 48h inconclusive, Pf growth 96h 9.3µM
